The subject of assay [1] is Human papillomavirus type 1a protein E7 (residues 44-93). As to the kind of experiment: small molecules binding HPV E7 44-93 – biochemical, small-molecule microarray, residues 44-93, 635 nm fluorescence, primary screen (AID 1108).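 Also: E7 fragment applied at 1 µg/mL in TBST for 1 h at 4 C; score combines spot fluorescence with its signal to noise ratio.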 The following applies: fluorescence 635 nm, higher = more signal.
Assay [2] can be described thus: hepatitis C replication reporter changes, two-sided – Huh7 cells, luciferase reporter, HCV replication inhibitor project, primary screen (AID 1109).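 Also: huh7 hepatoma cells harbouring a luciferase neomycin HCV replicon reporter; luciferase luminescence as measure of HCV replicon replication; test concentration not given here.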 Conditions: Huh7 HCV replicon luciferase reporter, 48 h; higher = more signal. For orientation: Reporter assays use an easily measured gene product as a stand-in for the process of interest.
The target of assay [3] is Left-right determination factor 2 (Homo sapiens) (UniProt O00292). As to the kind of experiment: small molecules binding LEFTY2 protein – biochemical, small-molecule microarray, 635 nm fluorescence scan, primary screen (AID 1110). The following applies: higher = more signal.
In assay [4] the target is Calmodulin-1 (Homo sapiens) (UniProt P0DP23). As to the kind of experiment: small molecules binding calmodulin-1 with EGTA – biochemical, small-molecule microarray, Cy5-labelled CALM1, profiling panel (AID 1111).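 Also: labelled calmodulin applied in Tris saline Tween buffer holding calcium plus EGTA and DTT.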 Conditions: Cy5-CALM1 binding fluorescence, higher = more signal.
Assay [5] shares this target. The assay is described as follows: small molecules binding Ca-loaded calmodulin-1 – biochemical, small-molecule microarray, Cy5-labelled CALM1, plus calcium, artefact control for SMM control-protein annotation, profiling panel (AID 1112).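 Also: score merges spot fluorescence with signal to noise from triplicate slides.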 Conditions: Cy5-CALM1 binding fluorescence, higher = more signal.
Assay [6] in a line: probe aWnt5a binding to arrayed compounds – biochemical, biotinylated probe, 635/667 nm fluorescence, primary screen (AID 1113).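 Also: score merges 667 nm fluorescence intensity with signal-to-noise per printed feature.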 Conditions: small-molecule microarray, higher = more signal.
The nature of assay [7]: probe aShh binding to arrayed compounds – biochemical, biotinylated probe, 635/667 nm fluorescence, primary screen (AID 1114).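 Also: probe is biotin-labelled aShh protein from a stem cell growth factor screen; measures binding of labelled protein to compounds printed on the slide; score merges feature fluorescence at 667 nm with signal-to-noise.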 The following applies: small-molecule microarray, higher = more signal.
Assay [8] in a line: probe aNog binding to arrayed compounds – biochemical, biotinylated probe, 635/667 nm fluorescence, primary screen (AID 1115).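 Also: probe is biotinylated aNog protein used at 0.15 µg/mL for 1 h at 4 C; z-score combines 667 nm fluorescence of each spot with its signal to noise.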 Conditions: small-molecule microarray, higher = more signal.
For assay [9], the target named is Torsin-1A-interacting protein 1 (Homo sapiens) (UniProt Q5JTV8). The assay is described as follows: compound microarray binding of lysate hLAP1 – cell lysate, small-molecule microarray, COS7 lysate, 635/667 nm fluorescence, primary screen (AID 1116). The following applies: 635 nm fluorescence, higher = more signal.
In assay [10] the target is Alpha-bungarotoxin (Bungarus multicinctus) (UniProt P60615). The assay is described as follows: compounds binding labelled alpha-BTX control protein – biochemical, small-molecule microarray, Alexa647 label, 635/667 nm fluorescence, artefact control for SMM control protein annotation, profiling panel (AID 1117). The following applies: alpha-BTX-A647 binding fluorescence, higher = more signal.

For another assay, the target named is Albumin (Bos taurus) (UniProt P02769). As to the kind of experiment: compounds binding labelled BSA control protein – biochemical, small-molecule microarray, Alexa647 label, 635/667 nm fluorescence, artefact control for SMM control protein annotation, profiling panel (AID 1118).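 Also: score merges 667 nm emission intensity and signal-to-noise per printed compound spot.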 The following applies: BSA-A647 binding, fluorescence 635 nm, higher = more signal.

A short description of assay [11]: probe aXIP binding to arrayed compounds – biochemical, NeuroSMM set, 635/667 nm fluorescence, primary screen (AID 1119).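 Also: probe is the protein aXip251-270 applied at 1 µg/mL to compound-printed slides; binding of probe to printed compounds measured as 667 nm fluorescence plus signal to noise.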 The following applies: small-molecule microarray, higher = more signal, called active from +8 up or from −8 down.
Assay [12] in a line: probe aNOTCH3 binding on compound microarray – biochemical, small-molecule microarray, 635/667 nm fluorescence, primary screen (AID 1120).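 Also: probe is a biotin-tagged antibody raised against NOTCH3 rather than NOTCH3 protein; score merges spot fluorescence near 667 nm with spot signal to noise.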 Conditions: higher = more signal.
Assay [13] can be described thus: probe aNOTCH2 binding on compound microarray – biochemical, small-molecule microarray, 635/667 nm fluorescence, primary screen (AID 1121).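 Also: score merges feature fluorescence read at 667 nm with its signal to noise.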 The following applies: higher = more signal.
Assay [14] addresses Carbonic anhydrase 2 (Homo sapiens) (UniProt P00918). The assay is described as follows: compounds binding carbonic anhydrase 2 – biochemical, small-molecule microarray, Alexa647-labelled CAII, profiling panel (AID 1122). The following applies: CAII-A647 binding fluorescence, higher = more signal.
The nature of assay [15]: COS7 lysate on small-molecule microarray, probe aHis, 635 nm (AID 1123).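 Also: z-score combines 667nm fluorescence intensity with signal-to-noise per printed compound spot.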 Conditions: COS7 cell lysate, fluorescence, higher = more signal.
Assay [16] can be described thus: probe aLAP1 signal on lysate-treated microarray – cell lysate, small-molecule microarray, COS7 lysate, primary screen (AID 1124).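 Also: lysate comes from COS7 cells expressing LAP1 and is applied at 0.3 µg/mL; score merges spot fluorescence near 667 nm with signal-to-noise over triplicate slides.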 Conditions: probe aLAP1, fluorescence, higher = more signal.
A further assay has as its system Sam68 (KHDRBS1). As to the kind of experiment: compounds binding KHDRBS1 protein – biochemical, small-molecule microarray, 635 nm fluorescence, primary screen (AID 1125).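 Also: score merges 667 nm channel intensity with signal to noise over triplicate slides.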 Conditions: higher = more signal.
For assay [17], the system named is Chordin-like protein 2 (CHRDL2). The assay is described as follows: compounds binding chordin-like 2 – biochemical, small-molecule microarray, 635 nm fluorescence, primary screen (AID 1126).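 Also: printed compound slides probed with Chrdl2 protein at 4 µg/mL for 1 h at 4 C; score merges 667 nm emission intensity with signal to noise over three replicate slides.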 The following applies: fluorescence 635 nm, higher = more signal.
In assay [18] the target is Concanavalin-A (Canavalia ensiformis) (UniProt P02866). As to the kind of experiment: compounds binding concanavalin A lectin – biochemical, small-molecule microarray, Alexa647 label, 635 nm, artefact control for SMM control protein annotation, primary screen (AID 1127).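 Also: z combines 667 nm emission intensity with signal-to-noise across three replicate slides.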 The following applies: ConA-A647 binding fluorescence, higher = more signal.

Calls of active or inactive are those of the source.

Sequence of Alpha-bungarotoxin (Bungarus multicinctus) (P60615 whole entry, looked up): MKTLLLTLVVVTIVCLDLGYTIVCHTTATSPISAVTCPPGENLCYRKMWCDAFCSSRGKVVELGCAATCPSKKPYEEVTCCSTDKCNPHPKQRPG
Sequence of Left-right determination factor 2 (Homo sapiens) (O00292 whole entry, looked up): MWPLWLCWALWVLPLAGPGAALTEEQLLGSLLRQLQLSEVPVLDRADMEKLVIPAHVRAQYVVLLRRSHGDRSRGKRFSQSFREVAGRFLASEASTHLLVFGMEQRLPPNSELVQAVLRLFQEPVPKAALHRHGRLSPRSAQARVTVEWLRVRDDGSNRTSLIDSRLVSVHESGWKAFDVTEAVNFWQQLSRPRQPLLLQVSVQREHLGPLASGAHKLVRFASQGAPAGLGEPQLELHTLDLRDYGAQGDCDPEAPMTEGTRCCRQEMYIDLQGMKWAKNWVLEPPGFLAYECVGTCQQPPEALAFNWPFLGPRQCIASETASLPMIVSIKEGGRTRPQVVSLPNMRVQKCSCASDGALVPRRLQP
Sequence of Albumin (Bos taurus) (P02769 whole entry, looked up): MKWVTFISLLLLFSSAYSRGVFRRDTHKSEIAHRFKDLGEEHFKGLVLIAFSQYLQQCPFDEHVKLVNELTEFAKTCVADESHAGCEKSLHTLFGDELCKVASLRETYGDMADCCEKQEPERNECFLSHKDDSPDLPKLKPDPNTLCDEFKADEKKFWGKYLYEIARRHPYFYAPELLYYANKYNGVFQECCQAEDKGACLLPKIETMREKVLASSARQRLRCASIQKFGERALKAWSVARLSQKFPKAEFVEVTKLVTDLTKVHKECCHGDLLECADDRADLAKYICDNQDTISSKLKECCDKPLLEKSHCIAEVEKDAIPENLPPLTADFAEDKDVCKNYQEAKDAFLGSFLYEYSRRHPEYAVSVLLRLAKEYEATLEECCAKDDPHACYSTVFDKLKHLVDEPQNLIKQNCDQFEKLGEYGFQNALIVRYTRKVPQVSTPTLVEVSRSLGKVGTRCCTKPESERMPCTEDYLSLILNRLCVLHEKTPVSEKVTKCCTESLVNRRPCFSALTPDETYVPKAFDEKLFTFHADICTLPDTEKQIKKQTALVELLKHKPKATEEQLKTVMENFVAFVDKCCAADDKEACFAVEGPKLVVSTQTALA
Sequence of Concanavalin-A (Canavalia ensiformis) (P02866 whole entry, looked up): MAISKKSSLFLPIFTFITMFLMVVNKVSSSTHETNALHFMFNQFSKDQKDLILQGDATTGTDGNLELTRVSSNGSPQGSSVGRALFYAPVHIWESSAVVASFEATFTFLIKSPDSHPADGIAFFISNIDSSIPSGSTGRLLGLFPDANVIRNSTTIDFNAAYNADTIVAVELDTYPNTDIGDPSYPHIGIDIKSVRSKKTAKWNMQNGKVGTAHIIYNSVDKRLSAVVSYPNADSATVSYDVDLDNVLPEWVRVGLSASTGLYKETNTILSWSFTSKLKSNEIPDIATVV
Sequence of Torsin-1A-interacting protein 1 (Homo sapiens) (Q5JTV8 whole entry, looked up): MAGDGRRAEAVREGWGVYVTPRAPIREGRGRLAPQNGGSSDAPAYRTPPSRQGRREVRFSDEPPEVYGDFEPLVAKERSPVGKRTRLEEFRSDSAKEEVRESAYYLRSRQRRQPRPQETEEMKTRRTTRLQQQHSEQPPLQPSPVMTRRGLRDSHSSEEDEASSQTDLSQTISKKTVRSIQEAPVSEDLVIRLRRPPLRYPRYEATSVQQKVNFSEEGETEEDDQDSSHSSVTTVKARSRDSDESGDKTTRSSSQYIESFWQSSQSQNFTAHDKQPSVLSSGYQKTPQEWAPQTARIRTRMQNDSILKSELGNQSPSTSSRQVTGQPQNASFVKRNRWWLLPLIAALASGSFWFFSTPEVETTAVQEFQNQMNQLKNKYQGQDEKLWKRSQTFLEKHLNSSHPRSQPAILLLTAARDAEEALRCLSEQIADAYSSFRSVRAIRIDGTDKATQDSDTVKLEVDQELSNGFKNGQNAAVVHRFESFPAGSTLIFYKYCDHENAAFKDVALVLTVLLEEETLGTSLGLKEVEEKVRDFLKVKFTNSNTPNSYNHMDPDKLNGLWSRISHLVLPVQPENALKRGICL

As for `C=CCOC(=O)[C@H]1[C@@H]2C(=O)O[C@@H](c3ccccc3)[C@@H](c3ccccc3)N2[C@@H](c2ccc(OCCOC(=O)[C@H]3C[C@H]4C(=O)N5CCC[C@H]5C(=O)N4[C@H]3c3ccc(O)cc3)cc2)[C@]12C(=O)Nc1ccc(I)cc12`, the composite z-score was determined as 1.48 in assay [1]; 1.52 in [3]; 1.22 in assay [4]; 1.41 in assay [5]; 0.547 in assay [6]; 2.8 in assay [7]. Besides, the composite z-score in assay [8] is 2.82; in assay [9], 2.74; in assay [10] it was 2.81; with Albumin (Bos taurus), -0.124; in assay [12], 1.47; in assay [13] it was 0.755. The composite z-score is 0.364 in [14]; 3.31 in assay [15]; 1.13 in assay [16]; 1.31 in the assay with Sam68 (KHDRBS1); 1.06 in [17]; 0.955 in [18]. In assay [2], this compound displayed a z-score of 0.56. In assay [11], the composite Z-score is 5.37 (inactive).

As for `COc1ccc(NN2C(C(O)c3ccc([N+](=O)[O-])cc3)C=CC3C(=O)N(C4CCCCC4)C(=O)C32)cc1` (stereo not given), the composite z-score in assay [1] is 1.35; in [3], -0.0693; in assay [4] it was 1.04; in assay [5], 0.212; in [6], -0.0758; in assay [7], 0.368. Further, the composite z-score in assay [8] is 0.797; in [9] it was 0.55; in [10], 0.799; in the assay with Albumin (Bos taurus), 0.424; in assay [12], 0.178; in assay [13], -0.115. The composite z-score in assay [14] is 0.561; in assay [15] it was 1.48; in assay [16], -0.0699; in the assay on Sam68 (KHDRBS1), 1.23; in assay [17], -0.261; in [18], 0.505. The z-score in assay [2] is 0.376. The composite Z-score in assay [11] was 0.601 (inactive).

With `CC(C)c1ccc(NN2C(C(O)c3cc(C(F)(F)F)cc(C(F)(F)F)c3)C=CC3C(=O)N(c4ccccc4)C(=O)C32)cc1` (stereo not given), the composite z-score in assay [1] was 1.35; in [3], -0.931; in assay [4] it was 1.55; in assay [5], 0.647; in assay [6] it was -0.0704; in [7], 0.37. Moreover, the composite z-score in assay [8] was found to be 0.897; in [9], 0.831; in assay [10] it was 0.817; in the assay with Albumin (Bos taurus), 0.588; in assay [12], 0.0203; in assay [13], 0.0506. The composite z-score in [14] is 0.489; in assay [15], 2.43; in [16], 0.152; with Sam68 (KHDRBS1), 0.924; in assay [17], -0.219; in assay [18] it was 0.568. The compound further showed a z-score in assay [2] of -0.748. The composite Z-score in [11] is -0.117 (inactive).

Turning to `CC1CC/C=C\[C@H]2OC34C=CCN(Cn5nnc6ccccc65)C(=O)[C@H]3N(C(CO)C(C)C)C(=O)[C@@H]4C2C(=O)O1` (stereo not given in full), the composite z-score in assay [1] is 0.696; in [3], -1.19; in assay [4], -0.195; in assay [5], -0.607; in assay [6] it was -0.175; in [7], 0.0141. In addition, the composite z-score is 0.356 in [8]; 0.64 in assay [9]; 2.2 in [10]; 0.568 with Albumin (Bos taurus); -0.0647 in [12]; -0.14 in assay [13]. The composite z-score in assay [14] is 0.662; in assay [15], 2.23; in assay [16], 0.549; in the assay with Sam68 (KHDRBS1), 0.272; in assay [17], -0.89; in [18], -0.43. In [2], the z-score turned out to be 0.238. The composite Z-score in assay [11] is -0.0775 (inactive).

With `CCOC(=O)C1=CCC(c2ccccc2)N(S(=O)(=O)CC[Si](C)(C)C)C1` (stereo not given), the composite z-score is -0.312 in assay [1]; -0.262 in assay [3]; -0.0436 in assay [4]; 0.0045 in assay [5]; -0.208 in [6]; -0.262 in assay [7]. Also, the composite z-score is -0.338 in [8]; -0.28 in assay [9]; 0.115 in assay [10]; -0.149 in the assay with Albumin (Bos taurus); -0.392 in [12]; -0.188 in assay [13]. Moreover, the composite z-score in assay [14] was -0.35; in assay [15], -0.177; in [16], -0.0394; with Sam68 (KHDRBS1), -0.717; in assay [17], 0.165; in [18], -0.0238. This compound had a z-score in [2] of -0.327. Also, the composite Z-score in [11] is 0.0503 (inactive).

Consider `CC(C)(C)OC(=O)CC[C@@]12N=C(c3ccc(OCCCO)cc3)O[C@@H]1c1ccccc1N(CCS(=O)(=O)c1ccccc1)C2=O`, for which the composite z-score in assay [1] is 1.08; in assay [3], 0.374; in assay [4], 0.887; in [5], 0.105; in [6], -0.0203; in assay [7], -0.0035. The composite z-score in [8] is -0.335; in assay [9], 0.642; in assay [10], 1.35; with Albumin (Bos taurus) it was -0.458; in [12], 0.106; in assay [13], -0.179. Moreover, the composite z-score is 0.73 in assay [14]; 1.59 in assay [15]; 0.184 in [16]; 0.461 in the assay with Sam68 (KHDRBS1); 0.623 in [17]; 1.14 in assay [18]. Besides, the z-score in assay [2] was -0.831. Besides, the composite Z-score in assay [11] is 0.733 (inactive).
